DAX1 inh-1 = blocks DAX1 repression of SF-1 activated StAR promoter; hit rate 1.1% among 370,000; inhibition, % at 6.8 µM; HEK293T StAR-luciferase reporter, SF-1/DAX-1 repression relief;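 active = inhibition above the mean over all tested compounds plus 3 SD, cut at about 3.6% in these data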;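 also: 0% = DAX-1 cells with DMSO and 100% = cells lacking DAX-1 with DMSO; higher inhibition means more luminescence from relief of DAX-1 repression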
DAX1 inh-2 = inhibits human nuclear receptor DAX1; hit rate 0.99% among 340,000; inhibition, % at 6.75 µM; HEK293 Gal4-DAX1 luciferase reporter, luminescence; P51843;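 active = inhibition above the mean over all tested compounds plus 3 SD, cut at about 4.2% in these data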;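 also: 0% = DAX1-transfected cells with DMSO and 100% = empty-vector control cells with DMSO; inhibition shows as a rise in luminescence from relieved DAX1 repression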
Target sequence (P51843 207-470 limits assumed): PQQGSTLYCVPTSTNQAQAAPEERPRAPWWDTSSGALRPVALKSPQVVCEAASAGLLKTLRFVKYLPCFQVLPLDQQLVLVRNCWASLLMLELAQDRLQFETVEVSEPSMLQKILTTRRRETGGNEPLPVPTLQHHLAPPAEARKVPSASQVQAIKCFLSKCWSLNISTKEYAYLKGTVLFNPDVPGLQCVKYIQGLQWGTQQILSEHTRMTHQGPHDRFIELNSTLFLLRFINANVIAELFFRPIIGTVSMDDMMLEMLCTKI
hcDAF12 agonist = activates DAF-12 receptor from parasite H. contortus; HEK293 hcDAF-12 lit1-tk-luc reporter, luminescence; 0% DMSO, 100% Δ7-dafachronic acid; activation, % at 6.8 µM; hit rate 1.4% among 370,000;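 active = activation above the mean of all tested compounds plus 3 SD, cut at about 5.5% in these data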;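 also: 100% = response to 3 µM Δ7-dafachronic acid high control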
hgDAF-12 ag = activates the H. glycines DAF-12 receptor ligand-binding domain; HEK293 GAL4-hgDAF12 UAS-luciferase reporter, agonist luminescence; normalized to butyrate control; activation, % at 6.8 µM; hit rate 1.8% among 370,000;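 active = activation above a cutoff set at the mean of all screened compounds plus 3 SD, cut at about 10% in these data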;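 also: 0% = DMSO wells and 100% = sodium butyrate wells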
ssDAF-12 act = S. stercoralis DAF-12 activation, primary screen | HEK293 ssDAF-12/GRIP1 lit1-tk-luc reporter, luminescence; % of 3 µM dafachronic acid response | activation, % at 6.8 µM | hit rate 1% among 370,000;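 active = activation above the mean over all tested compounds plus 3 SD, cut at about 0.9% in these data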;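 also: 0% = DMSO-only wells and 100% = 3 µM delta7-dafachronic acid wells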
LXR ag = counter-screen for hcDAF-12 agonists: agonists of human LXR-beta. shares compounds with hcDAF12 agonist. HEK293 Gal4-LXR tk-luc reporter, luminescence, 24 h; normalized: DMSO 0%, positive control 100%. activation, % at 6.8 µM. 3,400 tested, under 10 active;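 active = mean percent activation of the reporter above a cutoff set as the average over tested compounds plus their standard deviation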
hcDAF12 ag = confirmation of H. contortus DAF-12 agonists. HEK293 hcDAF-12 lit1-tk-luc reporter, luminescence; % of Δ7-dafachronic acid response. shares compounds with hcDAF12 agonist. AID 743032. hit rate 61% among 3,400. activation, % at 6.8 µM;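 active = mean activation across triplicate tests above the threshold derived from the earlier primary screen, cut at about 5.5% in these data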;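 also: 0% = DMSO only wells and 100% = 3 µM Δ7-dafachronic acid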
hgDAF12 conf = confirmation of H. glycines DAF-12 agonists | shares compounds with hgDAF-12 ag | HEK293 GAL4-hgDAF12 luciferase reporter, agonist mode; percent of butyrate response | hit rate 80% among 3,300 | activation, % at 6.8 µM | AID 743050;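 active = mean activation over triplicate wells above the hit cutoff derived from the earlier primary screen, cut at about 11% in these data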;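 also: 0% = DMSO low control and 100% = 2 mM sodium butyrate high control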
LXR ag 2 = activates human LXR-beta, counter-screen for DAF-12 agonists; shares compounds with hgDAF-12 ag; HEK293 Gal4-LXR luciferase reporter, 24 h; activation, % at 6.8 µM; 3,300 tested, under 10 active; AID 743051;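 active = mean activation of the triplicate above a set limit carried over from the primary screen, none filed active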
The depositor's hits bear a star; nt = not tested or not shown. Rows were chosen to be rich in hits. Some 4.1% of all compounds tested hit in one or more screens of this group.

SMILES	DAX1 inh-1	DAX1 inh-2	hcDAF12 agonist	hgDAF-12 ag	ssDAF-12 act	LXR ag	hcDAF12 ag	hgDAF12 conf	LXR ag 2
COc1ccc(OCc2cc(C(=O)N3CCN(CC(=O)N(C)C)CC3)no2)c(Cl)c1	0	1	0	-1	-1	nt	nt	nt	nt
C[C@@H](C(=O)Nc1ccc2c(c1)OCCO2)n1nnc2ccccc2c1=O	1	2	2	13*	0	nt	nt	14*	1
Cc1ccccc1-c1cc(-c2ccccc2O)n[nH]1	4	5.6*	11*	16*	1.4*	1	8.1*	18*	1
Cc1ccc(NC(=O)c2ccccc2O)cc1	3	0	10*	20*	2.1*	2	8.3*	17*	1
Clc1ccccc1-c1ncc(-c2ccccc2)o1	2	5.2*	9.7*	14*	1.4*	1	7.8*	21*	1
N#Cc1cc2ccccc2nc1SCc1ccccn1	4.3*	2	20*	17*	4.7*	1	9.2*	16*	1
O=C(NCC(c1ccccc1)N1CCCC1)C1CCN(C(=O)Nc2ccccc2)CC1 (stereo unspecified)	2	-1	1	0	-1	nt	nt	nt	nt
Cc1nc(C(F)(F)F)c(C(=O)O)cc1-c1nc(-c2ccccc2)cs1	0	1	-1	0	-1	nt	nt	nt	nt
O=C(NCCCn1ccnc1)c1cc(-c2cccs2)on1	-1	4	7.6*	53*	0	0	4	51*	0
CCn1cnc2cc(NCc3ccc(Br)cc3)ccc21	2	nt	5	3	-1	nt	nt	nt	nt
CC(=O)c1cc(-c2ccccc2)n(CC(=O)NCc2ccc(F)cc2)c1C	-1	nt	-3	-1	-1	nt	nt	nt	nt
CN(C(=O)c1cccc(NC(=O)Cc2ccc(NC(=O)C3CCCN(C(=O)C4CCCCC4)C3)cc2)c1)C1CC1 (stereo unspecified)	-1	0	0	1	-1	nt	nt	nt	nt
C[C@@H]1CN([C@H](C)CO)C(=O)CCCn2nncc2CO[C@@H]1CN(C)C(=O)Nc1ccccc1	0	nt	-1	1	-1	nt	nt	nt	nt
c1ccc(SCc2nc3ccccc3s2)nc1	2	3	15*	14*	4.5*	1	7.8*	16*	1
S=c1[nH]c(-c2ccccc2)cn1/N=C/c1cccs1	0	1	5.6*	14*	1	nt	nt	5	0
Cc1ccnc(Nc2nc(-c3ccccc3)cs2)c1	1	4	7.8*	15*	1	2	5.9*	15*	1
Oc1c(-c2cc(-c3ccco3)[nH]n2)ccc2ccccc12	3.6*	4	13*	20*	2.6*	2	15*	25*	1
CCOC(=O)[C@]12CCCC3=C1N(CCC3)C(=O)[C@@H](CC(=O)NCc1ccc(C)o1)C2	-1	nt	-1	4	-1	nt	nt	nt	nt
O=C(Nc1ccc(Oc2ccccc2)nc1)C1CCCCN1Cc1cccc(O)c1 (stereo unspecified)	3	0	0	0	0	nt	nt	nt	nt
Cc1ccc(CN2CCCCC(NC(=O)c3cccc([N+](=O)[O-])c3)C2=O)cc1 (stereo unspecified)	-2	nt	-2	-2	-1	nt	nt	nt	nt
Cc1ccc2ccc3ccc(C)nc3c2n1	-6	-3	-3	-3	-1	nt	nt	nt	nt
Cc1ccc(Nc2nc(-c3ccc(O)c(O)c3)cs2)nc1	-1	nt	-1	-1	-2	nt	nt	nt	nt
Cc1ccc(-c2cc(-c3ccc(C)cc3O)[nH]n2)cc1	3	5.1*	15*	19*	2.9*	2	10*	22*	1
Oc1ccc(-c2csc(Nc3ncccn3)n2)cc1	3	1	7.0*	18*	0	2	8.4*	10	1
CCc1ccc(-c2cnc3ccccc3n2)cc1NC(=O)CNC(=O)c1ccccc1	3	1	13*	19*	1.1*	2	6.6*	9	1
